From PubChem BioAssay (NCI)
About 79,000 compounds went through this panel and 15% of them were active in at least one assay; those are over-represented in the sample as a whole. Activity calls are given as the source filed them. Rule as the data show it: active = growth inhibition above about 70%; inactive = the rest.

How the values were obtained:
[1] = NCI Yeast Anticancer Drug Screen. Data for the mec2-1 strain (AID 157); settings: S. cerevisiae mec2-1 strain, active compounds read high
Procedure, shortened: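 Using mec2-1 yeast: add compound, measure growth, express inhibition versus vehicle-treated cultures.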

[2] = NCI Yeast Anticancer Drug Screen. Data for the rad14 strain (AID 159);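 also: 0% = growth of vehicle-treated control cultures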; settings: S. cerevisiae rad14 strain growth inhibition, active compounds read high
Procedure, shortened: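 Test compounds were applied to a repair-deficient yeast strain. Its growth was then compared with that of cultures given vehicle alone, and inhibition was expressed relative to those controls.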

[3] = NCI Yeast Anticancer Drug Screen. Data for the sgs1 mgt1 strain (AID 161);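 also: 0% = growth of cultures given vehicle only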; settings: S. cerevisiae sgs1 mgt1 strain, active compounds read high
Procedure, shortened: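 This yeast growth screen uses a strain with defined DNA-repair lesions; compound-treated growth is compared with vehicle-treated growth.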

[4] = NCI Yeast Anticancer Drug Screen. Data for the CLN2oe strain (AID 163);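 also: 0% = growth of vehicle-only control cultures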; settings: S. cerevisiae CLN2oe strain, active compounds read high
Procedure, shortened: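 Whole-cell yeast growth assay. A strain engineered for altered cell-cycle control received compound, and inhibition relative to vehicle-treated cultures was recorded.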

[5] = NCI Yeast Anticancer Drug Screen. Data for the cln2 rad14 strain (AID 165);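 also: 0% = growth equal to vehicle treated cultures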; settings: S. cerevisiae cln2 rad14 strain, active compounds read high
Procedure, shortened: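 Yeast strain cln2 rad14, bearing defects in cell cycle control and DNA repair, serves as the test system; values reflect growth inhibition compared with vehicle.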

[6] = NCI Yeast Anticancer Drug Screen. Data for the bub3 strain (AID 167); settings: S. cerevisiae bub3 mutant strain, active compounds read high
Procedure, shortened: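 Yeast carrying a defined mutation is treated with each compound, and growth is compared with that of vehicle-exposed cells to give inhibition.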

[7] = NCI Yeast Anticancer Drug Screen. Data for the wt2 strain (AID 169);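 also: 0% = growth of vehicle-treated yeast cultures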; settings: S. cerevisiae wt2 strain growth inhibition, active compounds read high
Procedure, shortened: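 Treated yeast vs. vehicle-treated yeast: growth inhibition determined.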

[8] = NCI Yeast Anticancer Drug Screen. Data for the sgs1 strain (AID 173);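 also: 0% = growth of vehicle-only control cultures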; settings: S. cerevisiae sgs1 mutant, active compounds read high
Procedure, shortened: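 A genetically defined yeast mutant is incubated with the test compound, and its growth is compared to that of the same strain given vehicle.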

[9] = NCI Yeast Anticancer Drug Screen. Data for the mlh1 rad18 strain (AID 175); settings: S. cerevisiae mlh1 rad18 strain growth inhibition, active compounds read high
Procedure, shortened: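 Steps: expose repair-defective yeast to compound; measure growth; express inhibition against vehicle-treated controls.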

[10] = NCI Yeast Anticancer Drug Screen. Data for the rad18 strain (AID 177); settings: S. cerevisiae rad18 mutant growth inhibition, active compounds read high
Procedure, shortened: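 Measured value is growth inhibition of a yeast strain bearing a DNA repair alteration, referenced to vehicle-treated cells.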

[11] = NCI Yeast Anticancer Drug Screen. Data for the rad52 strain (AID 147);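 also: 0% = growth of vehicle-treated control cultures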; settings: S. cerevisiae rad52 mutant growth inhibition, active compounds read high
Procedure, shortened: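 Here a repair-compromised yeast strain receives each compound; its growth is then quantified and normalised to vehicle-only controls.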

[12] = NCI Yeast Anticancer Drug Screen. Data for the wt1 strain (AID 149);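 also: 0% = growth of vehicle-treated wt1 cultures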; settings: S. cerevisiae wt1 strain (SPY 50644) growth inhibition, active compounds read high
Procedure, shortened: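 wt1 yeast, compound-treated; % growth inhibition vs vehicle control.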

[13] = NCI Yeast Anticancer Drug Screen. Data for the rad50EPP+ strain (AID 151);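 also: 0% = growth of vehicle-treated control cultures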; settings: S. cerevisiae rad50 mutant strain, active compounds read high
Procedure, shortened: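 Read-out is yeast growth inhibition relative to vehicle; cells used were the rad50EPP+ strain.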

[14] = NCI Yeast Anticancer Drug Screen. Data for the rad50 strain (AID 155);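 also: 0% = growth of vehicle-only cultures of the same strain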; settings: S. cerevisiae rad50 strain growth inhibition, active compounds read high
Procedure, shortened: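 Genetically altered yeast (DNA repair pathway); compound treatment; growth inhibition vs vehicle ctrl.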

[15] = NCI Yeast Anticancer Drug Screen. Data for the mlh1 strain (AID 171);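 also: 0% = growth of vehicle-treated control cultures of the same strain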; settings: S. cerevisiae mlh1 strain growth inhibition, active compounds read high
Procedure, shortened: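 A yeast strain with a defined genetic lesion serves as the test organism. Cultures receive compound or vehicle, and growth is measured.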

[16] = at 5.0 µM (retest, dose inferred, filed as 0.5)
[17] = at 50.0 µM (retest, dose inferred, filed as 5.0)

Measured: growth inhibition

O/N=C/C1c2ccccc2-c2ccccc21
inactive: [2]; at 1.2 µM -1% | [2]; at 3.7 µM -1% | [2]; at 11.0 µM 9% | [2]; at 33.0 µM 51% | [3]; [16] -59% | [3]; [17] 30% | [3]; at 50.0 µM 50.8% | [4]; at 1.2 µM -3% | [4]; at 3.7 µM -3% | [4]; at 11.0 µM -6% | [4]; at 33.0 µM 2% | [4]; at 100.0 µM 53% | [5]; [16] -57% | [5]; [17] 8% | [6]; at 1.2 µM -6% | [6]; at 3.7 µM -2% | [6]; [16] -70% | [6]; at 11.0 µM -7% | [6]; at 33.0 µM 0% | [6]; [17] -15% | [6]; at 100.0 µM 59% | [7]; at 1.2 µM -1% | [7]; at 3.7 µM -2% | [7]; at 11.0 µM -3% | [7]; at 33.0 µM 22% | [8]; at 1.2 µM 0% | [8]; at 3.7 µM -2% | [8]; at 11.0 µM 0% | [8]; at 33.0 µM 44% | [9]; [16] -102% | [9]; [17] 39% | [10]; at 1.2 µM 2% | [10]; at 3.7 µM 11% | [10]; at 11.0 µM 44%
active: [1]; at 100.0 µM 72% | [2]; at 100.0 µM 96% | [5]; at 50.0 µM 96% | [6]; at 50.0 µM 98.8% | [7]; at 100.0 µM 70% | [8]; at 100.0 µM 88% | [9]; at 50.0 µM 97.3% | [10]; at 33.0 µM 74% | [10]; at 100.0 µM 97%

CC(=O)Oc1ccc(N2C(=O)C3c4[nH]c5ccccc5c4C4CCC(C(C)(C)C)CC4C3C2=O)cc1 (centres undefined)
inactive: [11]; at 1.2 µM 7% | [12]; at 1.2 µM 15% | [12]; at 3.7 µM 64% | [13]; at 1.2 µM -23% | [13]; at 3.7 µM -26% | [13]; at 11.0 µM -26% | [13]; at 33.0 µM -6% | [13]; at 100.0 µM 6% | [14]; at 1.2 µM -14% | [1]; at 1.2 µM -4% | [2]; at 1.2 µM -15% | [2]; at 3.7 µM 18% | [4]; at 1.2 µM 16% | [6]; at 1.2 µM -28% | [6]; at 3.7 µM 64% | [7]; at 1.2 µM -4% | [7]; at 3.7 µM 25% | [15]; at 1.2 µM -15% | [15]; at 3.7 µM 36% | [8]; at 1.2 µM -7% | [8]; at 3.7 µM 52% | [10]; at 1.2 µM 13%
active: [11]; at 3.7 µM 87% | [11]; at 11.0 µM 96% | [11]; at 33.0 µM 96% | [11]; at 100.0 µM 90% | [12]; at 11.0 µM 98% | [12]; at 33.0 µM 95% | [12]; at 100.0 µM 95% | [14]; at 3.7 µM 91% | [14]; [16] 98% | [14]; at 11.0 µM 96% | [14]; at 33.0 µM 95% | [14]; [17] 98% | [14]; at 50.0 µM 98.5% | [14]; at 100.0 µM 92% | [1]; at 3.7 µM 71% | [1]; [16] 99% | [1]; at 11.0 µM 98% | [1]; at 33.0 µM 98% | [1]; [17] 98% | [1]; at 50.0 µM 98.5% | [1]; at 100.0 µM 95% | [2]; at 11.0 µM 97% | [2]; at 33.0 µM 97% | [2]; at 100.0 µM 95% | [3]; [16] 98% | [3]; [17] 98% | [3]; at 50.0 µM 98.5% | [4]; at 3.7 µM 92% | [4]; at 11.0 µM 98% | [4]; at 33.0 µM 97% | [4]; at 100.0 µM 97% | [5]; [16] 83% | [5]; [17] 98% | [5]; at 50.0 µM 98.6% | [6]; [16] 98% | [6]; at 11.0 µM 97% | [6]; at 33.0 µM 96% | [6]; [17] 98% | [6]; at 50.0 µM 98.5% | [6]; at 100.0 µM 94% | [7]; at 11.0 µM 98% | [7]; at 33.0 µM 98% | [7]; at 100.0 µM 96% | [15]; at 11.0 µM 98% | [15]; at 33.0 µM 97% | [15]; at 100.0 µM 94% | [8]; at 11.0 µM 97% | [8]; at 33.0 µM 97% | [8]; at 100.0 µM 94% | [9]; [16] 98% | [9]; [17] 98% | [9]; at 50.0 µM 98% | [10]; at 3.7 µM 82% | [10]; at 11.0 µM 96% | [10]; at 33.0 µM 95% | [10]; at 100.0 µM 93%

Nc1nc2c(c(=O)[nH]1)NC(CCNc1ccc(C(=O)O)cc1)CN2 (centres undefined)
inactive: [11]; at 1.2 µM -2% | [11]; at 3.7 µM 1% | [11]; at 11.0 µM -5% | [11]; at 33.0 µM 2% | [11]; at 100.0 µM -5% | [12]; at 1.2 µM 1% | [12]; at 3.7 µM 1% | [12]; at 11.0 µM 2% | [12]; at 33.0 µM 1% | [12]; at 100.0 µM -1% | [13]; at 1.2 µM -3% | [13]; at 3.7 µM -4% | [13]; at 11.0 µM -3% | [13]; at 33.0 µM -2% | [13]; at 100.0 µM -5% | [14]; at 1.2 µM -3% | [14]; at 3.7 µM 2% | [14]; [16] 14% | [14]; at 11.0 µM -5% | [14]; at 33.0 µM -4% | [14]; [17] 12% | [14]; at 50.0 µM -12.1% | [14]; at 100.0 µM -1% | [1]; at 1.2 µM -1% | [1]; at 3.7 µM 2% | [1]; [16] 7% | [1]; at 11.0 µM 4% | [1]; at 33.0 µM 2% | [1]; [17] 18% | [1]; at 50.0 µM -35.5% | [1]; at 100.0 µM -13% | [2]; at 1.2 µM 0% | [2]; at 3.7 µM -6% | [2]; at 11.0 µM 2% | [2]; at 33.0 µM 3% | [2]; at 100.0 µM 6% | [3]; [16] 11% | [3]; [17] -2% | [3]; at 50.0 µM -0.75% | [4]; at 1.2 µM -2% | [4]; at 3.7 µM -3% | [4]; at 11.0 µM -3% | [4]; at 33.0 µM 1% | [4]; at 100.0 µM 2% | [5]; [16] 31% | [5]; [17] 39% | [5]; at 50.0 µM 2.45% | [6]; at 1.2 µM 2% | [6]; at 3.7 µM 2% | [6]; [16] -13% | [6]; at 11.0 µM 0% | [6]; at 33.0 µM -1% | [6]; [17] 6% | [6]; at 50.0 µM 6.15% | [6]; at 100.0 µM 24% | [7]; at 1.2 µM 0% | [7]; at 3.7 µM 2% | [7]; at 11.0 µM 1% | [7]; at 33.0 µM 0% | [7]; at 100.0 µM 3% | [15]; at 1.2 µM 0% | [15]; at 3.7 µM -1% | [15]; at 11.0 µM 0% | [15]; at 33.0 µM 0% | [15]; at 100.0 µM 15% | [8]; at 1.2 µM -2% | [8]; at 3.7 µM -3% | [8]; at 11.0 µM -4% | [8]; at 33.0 µM -6% | [8]; at 100.0 µM -3% | [9]; [16] 8% | [9]; [17] 28% | [9]; at 50.0 µM 4.25% | [10]; at 1.2 µM -3% | [10]; at 3.7 µM -5% | [10]; at 11.0 µM -10% | [10]; at 33.0 µM -22% | [10]; at 100.0 µM -29%
